Screens as filed in PubChem BioAssay.
Pol beta inh: DNA polymerase beta (human) inhibition; Pol beta primer extension/strand displacement, fluorescence kinetic; Potency, µM (titrated, usually from 114 µM), actives largely listed as inhibitors; 1.3% of 340,000 active; AID 485314
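Reaction started by 50 nM substrate onto compound-treated Pol beta (10 nM, 15 min preincubation, room temperature); plates read at 0 min and 10 min. Normalized concentration-effect data fitted by four-parameter Hill equation.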
Pol iota inh: inhibitors of human DNA polymerase iota; Q9UNA4; Pol iota fluorescent replication assay, 10 min; Potency, µM (titrated, usually from 115 µM), most hits filed as inhibitors; 1% of 390,000 active; AID 588590
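Pol iota at 10 nM preincubated 15 min with compounds at room temperature; reaction started with fluorescent substrate, 50 nM final. Fluorescence read kinetically at 0 and 10 min; buffer-only wells as negative control.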
POLH inh: blocks human DNA polymerase eta activity; Q9Y253; recombinant Pol eta, fluorescent DNA replication assay; Potency, µM (top dose mostly 114 µM), most hits filed as inhibitors; 1.2% of 390,000 active; AID 588591
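Pol eta (10 nM) was preincubated with compounds for 15 min at room temperature, after which fluorescent replication substrate (50 nM final) was added to start the reaction. Fluorescence was read kinetically at 0 and 10 min.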
PI5P4Ka inh: PI5P4K alpha (human) kinase inhibition | 1.2% of 330,000 active | PI5P4Kalpha enzyme, ADP-Glo luminescence, 60 min; hits give low values | max response, % | P48426; active = max response of -50% or lower; inconclusive = between -30% and -50%; inactive = -30% or higher; note: value at the top dose of about 77 µM
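Luminescence from ADP-Glo served as readout of PI5P4Kalpha activity in a qHTS format. Reaction: enzyme, substrate, compound, ATP at 5 microM final, 60 min at RT.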
Pol kappa inh: blocks human DNA polymerase kappa activity | purified Pol kappa, fluorescent DNA synthesis assay, 10 min | 0.53% of 400,000 active | Q9UBT6 | Potency, µM (titrated, usually from 107 µM), most hits filed as inhibitors
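10 nM Pol kappa preincubated 15 min at room temperature with compounds, then reaction started with substrate at 50 nM final. Fluorescence read kinetically at 0 and 10 min; buffer-only wells served as negative control.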
WRN inhibitor: WRN helicase (human) inhibition; WRN helicase unwinding, fluorescent forked duplex, kinetic; Potency, µM (series often up to 114 µM), usual class: inhibitors; 0.46% of 360,000 active; AID 651768; note: nearly all actives have a fitted effect of over 55% in size
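Kinetic fluorescence helicase assay: unwinding of a quenched forked DNA duplex (100 nM final) with 2 mM ATP final raises red fluorescence (525/598 nm). Compounds sat 15 min at room temperature with 20 nM WRN beforehand.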
Of the large screens only hits and unclear results are named; the others gave an inactive call. An excerpt weighted towards active compounds, which were near 2.8% of everything screened. Unless noted, calls come from the whole dose curve; as a rule, active = well fitted curve in the direction sought with a large enough effect; inconclusive = small, poorly fitted or top-dose-only effect, or another doubt; inactive = no such curve, though single readings can be large; an effect the other way counts as inactive or inconclusive.

COc1ccc(-c2cc(-c3ccccc3)nc(SC(C)C(=O)O)c2C#N)cc1 (centres undefined)	Pol iota inh 40µM, PI5P4Ka inh inconclusive
COc1ccccc1CNC(=O)COC(=O)c1cnccn1	Pol iota inh inconclusive
COc1cccc(N2CC34C=CC(O3)C(C(=O)O)C4C2=O)c1 (centres undefined)	Pol beta inh inconclusive, Pol iota inh inconclusive, POLH inh 14.1µM, PI5P4Ka inh inconclusive, Pol kappa inh inconclusive
CCOC(=O)c1c(NC(=O)CSc2nnc(C)c(=O)[nH]2)sc2c1CCCC2	Pol beta inh inconclusive
Cc1csc(=O)n1CC(=O)OCc1nnc(-c2ccc([N+](=O)[O-])cc2)o1	none (no result: Pol beta inh)
Cc1cc(/C=C2/C(=O)NN(c3ccccc3)C2=O)c(C)n1-c1cccc(O)c1	Pol beta inh inconclusive, Pol iota inh 56µM, POLH inh inconclusive, PI5P4Ka inh -56
CCOc1ccc(NC(=O)c2nc(S(=O)(=O)Cc3ccc(F)cc3)ncc2Cl)cc1	none (no result: Pol beta inh, POLH inh, PI5P4Ka inh, WRN inhibitor)
CCN(C(=O)c1cc2c(s1)-c1c(C)cccc1OC2)c1cc(C)ccc1C	none (no result: PI5P4Ka inh, WRN inhibitor)
Cc1cc2nc(C)n(CCCNC(=O)Nc3cccc4ccccc34)c2cc1C	Pol beta inh 40µM, Pol iota inh inconclusive (no result: PI5P4Ka inh)
CN(Cc1ccccc1)c1nnc(NC(=O)Nc2cccc(Br)c2)s1	none (no result: PI5P4Ka inh, WRN inhibitor)
O=C(c1nnsc1S(=O)c1ccc(Cl)cc1)N1CCOCC1 (centres undefined)	Pol iota inh inconclusive, PI5P4Ka inh inconclusive, WRN inhibitor 25µM
Cc1ccc(-c2nc3ncccc3o2)cc1NC(=O)c1ccccc1	POLH inh 56µM
O=c1[nH]cnc2n[nH]nc12	none (no result: Pol beta inh, POLH inh, PI5P4Ka inh, WRN inhibitor)
CCOc1ccc(NC(=O)NCCCn2c(C)nc3cc(C)c(C)cc32)cc1	none (no result: PI5P4Ka inh)
O=C(/C=C/c1cnc2ccccc2n1)NC12CC3CC(CC(C3)C1)C2	Pol beta inh 56µM
Cc1ccc(-c2csc(NC(=O)c3ccc([N+](=O)[O-])o3)n2)cc1	POLH inh 79µM
Cc1nc(-c2ccc(Cl)cc2)sc1CCNC(=O)c1ccc(C(F)(F)F)cc1	Pol iota inh inconclusive (no result: PI5P4Ka inh, WRN inhibitor)
Cc1cc(NC(=O)N(C)CCc2c(C)nn(C)c2C)ccc1Br	none (no result: PI5P4Ka inh, WRN inhibitor)
COc1ccccc1CNC(=O)C1CCN(S(=O)(=O)c2c(C)noc2/C=C/c2cccs2)CC1	Pol iota inh 89.1µM, Pol kappa inh inconclusive (no result: PI5P4Ka inh, WRN inhibitor)
CCOC(=O)c1cc2c(=Cc3ccc(N(C)C)cc3)c3ccccc3n2[n+]1C	Pol iota inh 40µM, POLH inh inconclusive, WRN inhibitor 16µM (no result: Pol beta inh)
O=[N+]([O-])C(=C1Nc2ccccc2N1)C(Cl)=C(Cl)Cl	Pol iota inh 50µM
N#CC(C#N)=C1C=C2C=C(N3CCOCC3)CCC2CC1 (centres undefined)	none
CCC1(C)Cc2nc(Cl)c(C#N)cc2CO1 (centres undefined)	none
CCNc1ncc2nc(-c3ccc(OC)cc3)c(=O)n(-c3ccc(OC)cc3)c2n1	none (no result: Pol beta inh, Pol iota inh, POLH inh, PI5P4Ka inh, WRN inhibitor)
CCOc1ccc(/C=C2/SC(=S)N(C(C(=O)O)c3ccccc3)C2=O)cc1OCC (centres undefined)	Pol iota inh inconclusive, POLH inh inconclusive
Cc1ccc(NC(=O)c2oc3ccc(S(=O)(=O)N(C)C4CCCCC4)cc3c2C)cc1Cl	none (no result: PI5P4Ka inh, WRN inhibitor)
Cc1cc(C)n2nc(SCN3C(=O)c4ccccc4C3=O)nc2n1	Pol beta inh 45µM, Pol iota inh inconclusive (no result: PI5P4Ka inh)
Cc1ccc(C(=O)COC(=O)c2ccc(Cl)c(N)c2)s1	WRN inhibitor inconclusive (no result: Pol beta inh)
CC1CCCCN1C(=O)Cn1c(=O)n(-c2ccc(Cl)cc2)c(=O)c2c3c(sc21)CCC3 (centres undefined)	none (no result: PI5P4Ka inh, WRN inhibitor)
O=C(Nc1cccc(Br)c1)c1ccc2nc(N3C(=O)CCC3=O)sc2c1	POLH inh inconclusive, PI5P4Ka inh -58, WRN inhibitor inconclusive
CC(=O)c1c(C)[nH]c(C(=O)OCc2nnc(-c3ccc([N+](=O)[O-])cc3)o2)c1C	Pol iota inh inconclusive, POLH inh inconclusive, PI5P4Ka inh -59 (no result: Pol beta inh)
O=C1CCCc2c1sc1nc3n(c(=O)c21)CCCCC3	none
CCOc1ccccc1C1C2C(=O)N(c3ccccc3)C(=O)C2ON1c1ccccc1 (centres undefined)	Pol iota inh 56µM (no result: PI5P4Ka inh)
CCc1nn(CC(=O)NCCOC)c(=O)c2cc3cc(F)ccc3n12	none (no result: PI5P4Ka inh, WRN inhibitor)
Cn1c(=O)c2[nH]c(N=NNc3ccccc3F)nc2n(C)c1=O	Pol iota inh 25.1µM, PI5P4Ka inh inconclusive
CC1(C)S[C@@H]2[C@H](NC(=O)COc3ccccc3)C(=O)N2[C@@H]1C(=O)OCc1cccc2cccnc12	none (no result: Pol beta inh, POLH inh, PI5P4Ka inh, WRN inhibitor)
CC[C@H](C)[C@H](NC(=O)[C@H](Cc1ccc(O)cc1)NC(=O)[C@@H](NC(=O)[C@H](CCCN=C(N)N)NC(=O)[C@@H](N)CC(=O)O)C(C)C)C(=O)N[C@@H](Cc1cnc[nH]1)C(=O)N1CCC[C@H]1C(=O)N[C@@H](Cc1ccccc1)C(=O)N[C@@H](Cc1cnc[nH]1)C(=O)N[C@@H](CC(C)C)C(=O)O	none (no result: Pol beta inh, Pol iota inh, POLH inh, PI5P4Ka inh, WRN inhibitor)
COc1ccccc1-n1c(SCC(=O)N2CCOCC2)nc2ccccc2c1=O	none
COc1cccc(/C=N/Nc2ncnc3c2[nH]c2ccc(C)cc23)c1OC	Pol beta inh inconclusive, Pol iota inh 13µM, POLH inh inconclusive, Pol kappa inh inconclusive, WRN inhibitor inconclusive
COc1cc(/C=C/c2ccc3ccccc3n2)cc(OC)c1OC	none (no result: Pol beta inh, POLH inh, PI5P4Ka inh, WRN inhibitor)
Oc1cc(CNC2CCCCC2)c(O)cc1CNC1CCCCC1	Pol iota inh inconclusive, POLH inh inconclusive, PI5P4Ka inh -53, Pol kappa inh 79µM (no result: Pol beta inh)
